Measurements taken from PubChem BioAssay AID686978 (National Center for Advancing Translational Sciences (NCATS), 2013).
Where “and” joins values, the source holds several entries; their conditions need not be identical. Equal values may be shown once. In all, about 420,000 compounds went through this assay and about 64,000 (15%) were called active. Roughly 27% stayed inconclusive and do not appear here. Calls come from the whole dose curve; as a rule, active = well fitted inhibition curve with a large enough effect; inconclusive = small, poorly fitted or top-dose-only effect; inactive = flat fitted curve, though single readings scatter. Only a sample is shown.

Assay: qHTS for Inhibitors of human tyrosyl-DNA phosphodiesterase 1 (TDP1): qHTS in cells in absence of CPT; note: nearly all actives have a fitted effect of over 55% in size
Details: DT40 Tdp1-/- hTDP1 cells, no CPT, ATP luminescence, 48 h; activity change, negative = growth inhibition: at 46.2 µM (top of the series)
Method in brief: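 Chicken DT40 Tdp1-/- cells stably complemented with human TDP1 were seeded at 400 cells/well with DMSO in place of 20 nM camptothecin. After compound pinning, cells grew at least 48 hr at 37 °C; viability read by CellTiter-Glo luminescence.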
% is set by controls: 0 for no effect and ±100 for the full control effect; potency is the fitted concentration of half-maximal effect.

SMILES	activity change, negative = growth inhibition	Potency
O=C(C1CCCN(S(=O)(=O)c2ccccc2)C1)N1CCN(c2ccc(F)cc2)CC1 (stereo not given)		11.6 µM (active)
C=CCn1c(SCc2nnc(-c3ccccc3)o2)nnc1C(O)c1ccccc1 (stereo not given)	-2.15% (inactive)	
COc1ccc(NC(=O)CN(C)C(=O)Cc2coc3cc(C)c(C)cc23)cc1	1.68% (inactive)	
CCOc1ccc(/C(O)=C2\C(=O)C(=O)N(c3ccc(OC)cc3)C2c2ccccc2[N+](=O)[O-])cc1 (stereo not given)	-24% (inactive)	
Cc1ccc(C(=O)NC2CCN(C(=O)Nc3ccccc3Cl)CC2)cc1	-16.2% (inactive)	
CC(C)=CCC/C(C)=C/C(=O)O	1.48% (inactive)	
CCO/C=C1\C(=O)N(c2ccc(OCC)cc2)C(=O)c2ccccc21	-1.17% (inactive)	
CCOc1ccc(CCNC(=O)c2csc3c2CCCCC3)cc1	-23.6% (inactive)	
COc1cccc(NC(=S)NCCCN2CCOCC2)c1	-0.715% (inactive)	
Cc1ccc(C(=O)Nc2nc(-c3ccccc3)ns2)cc1	-25.5% (inactive)	
COC(=O)c1ccccc1NC(=O)c1ccc(COc2ccccc2Cl)o1	-23.7% (inactive)	
COc1cccc(-n2c(Cc3cc(=O)[nH]c(=O)[nH]3)nnc2SCC(=O)Nc2ccccc2)c1	0.566% (inactive)	
O=C(OCC(=O)N1CCCCCC1)c1cnc(Cl)c(Cl)c1	8.48% (inactive)	
CCOC(=O)C1CCN(C(=O)Cn2nc(C)c3c(C)n(-c4ccccc4)nc3c2=O)CC1	6.57% (inactive)	
Cc1cc(C)c2nc(-c3cccnc3)cc(C(=O)Nc3ccc(S(=O)(=O)Nc4onc(C)c4C)cc3)c2c1	-22.7% (inactive)	
CCCCOCCCNC(=O)C[C@@H]1C[C@@]2(C(=O)OCC)CCCC=C2N(CCC2=CCCCC2)C1=O		18.4 µM (active)
O=C(Cn1ccc2cc(S(=O)(=O)N3CCCC3)ccc21)NCc1ccccc1		9.2 µM (active)
CC(C)(C)NC(=O)NC(=O)COC(=O)CCC1CCCCC1	-5.88% (inactive)	
Cc1ccc2nc(/C(C#N)=C/c3ccc(-c4ccc(C(=O)OC(C)C)cc4)o3)[nH]c2c1		5.17 µM (active)
Clc1ccc(C=NC23CN4CN(CN(C4)C2)C3)cc1	5.74% (inactive)	
Cc1noc(C)c1NC(=O)Nc1cccc2c1O[C@H](CN(C)C(=O)Nc1ccccc1)[C@@H](C)CN([C@H](C)CO)C2=O	-6.07% (inactive)	
COc1cc(CNCc2ccc3c(c2)OCO3)c([N+](=O)[O-])cc1OC	-21.4% (inactive)	
CN(CCOc1ccccc1)Cc1nc2cc(Cl)ccc2c(=O)[nH]1	0.203% (inactive)	
Cc1nn(CCCC(=O)NCc2ccccc2Cl)c(=O)c2nccn12	-16.9% (inactive)	
O=C(NNC(=S)NC1CC2CCC1C2)c1ccc(Cl)cc1 (stereo not given)		23.1 µM (active)
C/C=N/N(c1ccccc1)c1ccccc1	0.354% (inactive)	
O=Cc1ccc(Oc2cccc(C(F)(F)F)c2)nc1	-4.01% (inactive)	

SMILES	activity change, negative = growth inhibition	Potency
O=C(CNS(=O)(=O)c1ccccc1)NCC(=O)OCc1ccccc1F	-1.4% (inactive)	
C[C@H](CO)N1C[C@H](C)[C@H](CN(C)CC2CC2)Oc2ccc(NC(=O)CCN3CCOCC3)cc2C1=O	-4.56% (inactive)	
CCC(=O)Nc1ccc(C)cc1-c1nc2ccccc2n(Cc2ccccc2)c1=O	-15.3% (inactive)	
O=S1(=O)N=C(N(CCO)/N=C/c2ccccc2F)c2ccccc21		0.92 µM (active)
O=C(CSCc1ccc([N+](=O)[O-])cc1)NCCSCc1ccccc1	-0.761% (inactive)	
O=C(CCc1ccccc1)NNC(=O)COc1ccc(Cl)cc1	3.05% (inactive)	
CCOC(=O)c1c(C)[nH]c2c1-c1ccccc1C(=O)C2=O		0.651 µM (active)
O=c1n(Cc2cccc(C(F)(F)F)c2)c2ccccc2c2nc(-c3ccccc3)nn12		25.9 µM (active)
O=C(CN1CCOC1=O)N1CCCC(Nc2ccc(F)c(F)c2)C1 (stereo not given)	-0.497% (inactive)	
O=C(COc1cccc2c1CCNC2=O)NC1CCCCC1	11.4% (inactive)	
O=C(NCC1CCCCC1)c1cc(S(=O)(=O)N2CCCCC2)ccc1N1CCOCC1	2.24% (inactive)	
CCC(c1nnnn1C1CCCC1)N(Cc1cccs1)Cc1cc2cccc(C)c2[nH]c1=O (stereo not given)		18.4 µM (active)
N#CCSc1nc(-c2ccccc2)nc2ccc(F)cc12	-14% (inactive)	
CCc1nccn1CCC(=O)N1CCCC(N2CCN(c3ccccc3F)CC2)C1 (stereo not given)	-2.17% (inactive)	
Cc1cc(-c2ccccc2)nc(N2CCC(C(=O)NC34CC5CC(CC(C5)C3)C4)CC2)n1	-23.1% (inactive)	
COc1ccc(N/N=C2/CCCCC2=O)cc1	-3.32% (inactive)	
CC(=O)Oc1ccc(C(C)=O)c2c1OCCO2	-8.77% (inactive)	
COc1ccc2oc(N)c(C=O)c(=O)c2c1	0.424% (inactive)	
CC(=O)OCC(=O)[C@@]1(O)CCC2C3CCC4=CC(=O)CC[C@@]4(C)[C@]3(F)C(O)C[C@]21C (stereo not given in full)	-2.28% (inactive)	
Cc1ccc(NC(=O)COC(=O)CNC(=O)c2ccc(Cl)cc2Cl)cc1S(=O)(=O)N1CCOCC1	1.87% (inactive)	
COc1ccc(-c2nc3ccccc3c(=O)n2CCc2ccc(O)cc2)cc1		9.2 µM (active)
CCCCCc1nnc(NC(=O)c2ccc(=O)n(C)n2)s1	2.05% (inactive)	
COc1ccc(C2C(C(=O)Nc3ccccc3OC)=C(C)Nc3nnnn32)c(OC)c1 (stereo not given)	-22.7% (inactive)	
Cc1sc2nc(SCC(N)=O)n(C)c(=O)c2c1C	-15.2% (inactive)	
Cc1ccc(NC(=O)CN2CCc3ccccc3C2)cc1	-22.2% (inactive)	
COc1ccc(S(=O)(=O)N2CCN(C(=O)c3cc(C)oc3C)CC2)cc1	-7.03% (inactive)	
Cc1cc(C)c(S(=O)(=O)N2C=CC(C(F)(F)F)=NCC2)c(C)c1	-29.9% (inactive)	

SMILES	activity change, negative = growth inhibition	Potency
C=CCc1cccc2cc(C(=O)OCC)c(=O)oc12	-20% (inactive)	
Cc1cc(CNC(=O)C2CCC(=O)N(CCc3ccc(Cl)cc3)C2)no1 (stereo not given)	-5.14% (inactive)	
O=C(O)CCCN1C(=O)C2C3c4ccccc4C(c4ccccc43)[C@@H]2C1=O (stereo not given in full)	9.38% (inactive)	
CC(C)NC(=O)NNc1c(Cl)cncc1Cl	1.9% (inactive)	
CC(C)C(=O)NC(=S)Nc1ccccc1F	-0.205% (inactive)	
COc1ccc(OC)c(Nc2nc(-c3ccc(O)c(O)c3)cs2)c1		1.16 µM (active)
Clc1cccc(N=C2NN=C(c3ccc4c(c3)OCCO4)CS2)c1		10.3 µM (active)
Cc1cc(=O)n2nc(N3CCCC(C(=O)N4CCN(C)CC4)C3)sc2n1 (stereo not given)	-15.7% (inactive)	
CC1=C(C/C=C(\C)CCCC(C)CCCC(C)CCCC(C)C)C(=O)c2ccccc2C1=O (stereo not given)	-7.3% (inactive)	
CCc1ccc2ncc3c(-c4ccc(C)cc4)nn(CC(=O)NCc4ccccc4)c3c2c1	-13.3% (inactive)	
CCN(CC)S(=O)(=O)c1ccc(N2CCOCC2)c(NC(=O)C2COc3ccccc3O2)c1 (stereo not given)		16.4 µM (active)
CCOC(=O)c1c(C)oc2cc(Sc3ccccc3)c(O)c(O)c12		25.9 µM (active)
CSCCC(NC(=O)COc1ccccc1)C(=O)OCC(=O)c1cc2ccccc2o1 (stereo not given)	-18% (inactive)	
Cc1nnc(SCC(=O)NNC(=O)c2ccc(Cl)cc2)n1CC1CCCO1 (stereo not given)	-3.71% (inactive)	
O=C(c1ccccc1)N1CCN(c2ccc([N+](=O)[O-])c(NCc3ccco3)c2)CC1		16.4 µM (active)
COc1ccccc1C(=O)Nc1ccc(Nc2ccccc2)cc1	-12.1% (inactive)	
O=C(c1ccc(OC2CCN(Cc3ccccn3)CC2)cc1)N1CCCCCC1	-20% (inactive)	
O=C(COC(=O)c1cncc(Br)c1)Nc1ccc(S(=O)(=O)N2CCOCC2)cc1	-12.7% (inactive)	
COc1cccc(CN2CCC(C(=O)NC(c3ccc4c(c3)OCO4)c3ccccn3)CC2)c1 (stereo not given)	-23.3% (inactive)	
CCOC(=O)CCCCCC(=O)Nc1ccc2c(c1)CC(=O)N([C@@H](C)CO)C[C@H](C)[C@@H](CN(C)Cc1ccccc1)O2	-22.9% (inactive)	
Cc1ccc2nc(C)cc(N/N=C/c3ccc(F)cc3)c2c1	-17.5% (inactive)	
CC1(c2nnc(Cc3ccccc3)o2)CC(c2ccccc2F)=NO1 (stereo not given)	-8.07% (inactive)	
COc1ccc(CN2CCOC2=O)cc1OC	-1.9% (inactive)	
COc1ccc(CCN2C(=O)c3oc4cc(C)cc(C)c4c(=O)c3C2c2ccccc2F)cc1OC (stereo not given)		2.91 µM (active)
CC(=O)Nc1ccc(NC(=O)CCCNC(=O)c2ccc(Cl)cc2)cc1	-6.67% (inactive)	
COCc1[nH]nc2c1C(C1C=CCCC1)C(C#N)=C(N)O2 (stereo not given)		20.6 µM (active)
COc1cccc(-c2cnc3c(NC(C)=O)cc(-c4cc(F)ccc4OC)cn23)c1		23.1 µM (active)

SMILES	activity change, negative = growth inhibition	Potency
Cc1cc(C)c2nc(-c3ccco3)cc(C(=O)O)c2c1	-19.2% (inactive)	
Cn1c(=O)c2c(nc(NCCc3ccccc3)n2Cc2ccccc2Br)n(C)c1=O	-22.3% (inactive)	
COc1cc(/C=C2/SC(=S)N(Cc3ccccc3)C2=O)cc(OC)c1O	-27.9% (inactive)	
COc1ccc(CCN(C)CCN2C(=O)c3ccccc3C2=O)cc1OC	-23.2% (inactive)	
Cc1ccc2c(C)nc(N3CCCC(C(=O)NC(C)(C)CO)C3)nc2c1 (stereo not given)	-23.1% (inactive)	
CCC(=O)Nc1ccc2c(c1)nc(CCN1CCN(C)CC1)n2C	1.99% (inactive)	
Cc1ccc(S(=O)(=O)NCCC(=O)NCc2ccc(Cl)cc2)cc1C	-9.55% (inactive)	
Cc1cc(/C=C2\SC(=O)N(C)C2=O)c(C)n1-c1cccc(C(=O)O)c1	8.74% (inactive)	
O=C(O)C1CC(=O)N(Cc2cccnc2)C1 (stereo not given)	-0.56% (inactive)	
CCCCNC(=O)CSc1nc2n[nH]c(C)c2c(=N)n1-c1cccc(Cl)c1C		20.6 µM (active) and 9.2 µM (active)
Cc1cnc(CN(C)C(=O)C2CCC(=O)N(CCc3cccc(F)c3)C2)[nH]1 (stereo not given)	22.2% (inactive)	
COc1cc(NC(=O)CSC(=S)N2CCCC2)c(OC)cc1Cl		14.6 µM (active)
COc1ccc(CNC(=O)[C@H](Cc2c[nH]c3ccccc23)NC(C)=O)cc1OC	-6.89% (inactive)	
CCOc1c(OC)cccc1C(=O)NCC1(c2ccccc2)CCCC1		6.51 µM (active)
CCOCCCNC(=O)c1c[nH]c2cc(C)ccc2c1=O	-26.3% (inactive)	
COc1ccc(Cl)cc1NC(=O)CN1CCN(C(=O)N2CCOCC2)CC1	-16.6% (inactive)	
CSc1nc(O)c(Cc2ccccc2)c(=O)[nH]1	-0.545% (inactive)	
O=C(CN1C(=O)NC2(CCCCCC2)C1=O)NCc1ccc(F)cc1	3.82% (inactive)	
COc1cc(C2CC(=O)Oc3cc(OC)c(OC)c(OC)c32)cc(OC)c1OC (stereo not given)	-15.9% (inactive)	
CN(C)C(=O)c1cccn(Cc2cccc(C(F)(F)F)c2)c1=O	2.44% (inactive)	
COc1ccc(Cc2nnc(N/N=C/c3ccccc3O)[nH]c2=O)cc1OC		0.0206 µM (active)
COc1cccc(N2CCN(C(=O)CCCCCn3c(=O)[nH]c4ccccc4c3=O)CC2)c1		20.6 µM (active)
CC1(C)NC(=O)N(CC(=O)Nc2ccc(-c3ccccc3)cc2)C1=O	-1.23% (inactive)	
COc1cc(OC)c(C(=S)N2CCCC2)cc1OC	-1.59% (inactive)	
